High-throughput results from PubChem BioAssay.
KDM4E inh: JMJD2E (human) inhibition | Potency, µM (top dose mostly 57.1 µM), inactives show at the top dose activity change, negative = inhibition, actives largely listed as inhibitors | 230,000 tested, 1.6% active | JMJD2E catalytic domain, FDH-coupled NADH fluorescence (FDH is formaldehyde dehydrogenase) | B2RXH2; active = well fitted inhibition curve with a large enough effect, not every such curve was filed as active; inconclusive = small, poorly fitted or top-dose-only effect, or another doubt; inactive = no such curve, though single readings can be large or run the other way;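 note: 0% = wells with enzyme and -100% = buffer wells without enzyme; nearly all actives have a fitted effect of over 50% in size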
Tau FP inhib: blocks human tau fibril formation measured by polarization; P10636; K18 P301L tau heparin fibrillization, Alexa594 FP, 6 h; Potency, µM (series often up to 57.7 µM), inactives show at the top dose activity, negative = inhibition, hits mostly inhibitors; 280,000 tested, 0.39% active; note: nearly all actives have a fitted effect of over 55% in size
Target sequence (P10636 561-689 P618L limits assumed): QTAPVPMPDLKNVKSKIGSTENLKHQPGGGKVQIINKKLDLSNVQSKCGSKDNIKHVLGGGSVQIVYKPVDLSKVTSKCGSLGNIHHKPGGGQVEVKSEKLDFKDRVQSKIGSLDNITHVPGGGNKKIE
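Steps: dispense K18 P301L tau (15 uM plus 0.24 uM Alexa 594 tracer, final) in pH 7 sodium acetate; add compound; add heparin (20 uM final); incubate 6 hr, 37 C; add ThT (30 uM final); after 1 hr ambient, read FP.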
Tau fluor cs: counter-screen for tau fibril formation inhibitors. tau K18 P301L Alexa594 fluorescence, heparin fibrillization. Potency, µM (series often up to 57.7 µM), for the others: at the highest dose activity change, negative = decrease. 280,000 tested, 0.93% active; note: nearly all actives have a fitted effect of over 55% in size
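Human K18 P301L tau (15 uM unlabeled plus 0.24 uM Alexa 594-labeled, final) in 100 mM sodium acetate pH 7 was mixed with compound and 20 uM heparin and incubated 6 hr at 37 C.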
Tau fibril ThT: tau fibrillization inhibition (ThT binding); recombinant tau K18 P301L (four-repeat tau fragment), heparin-induced fibrillization, ThT fluorescence; P10636; Potency, µM (top dose mostly 57.4 µM), without a hit: at the highest dose activity, negative = inhibition, actives largely listed as inhibitors; 270,000 tested, 2.1% active; note: nearly all actives have a fitted effect of over 55% in size
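Heparin-induced fibrillization of the P301L-mutant K18 repeat-domain fragment of human tau was followed by ThT binding in quantitative high-throughput format.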
GoLoco inh red: RGS12 GoLoco-Gai1 interaction inhibition; Gai1:RGS12 GoLoco peptide FP, rhodamine, 10 min; Potency, µM (titrated, usually from 61.6 µM), for inactives: at the highest dose activity, negative = inhibition, most hits filed as inhibitors; P63096; 230,000 tested, 0.44% active; active = well fitted inhibition curve with a large enough effect, not every such curve was filed as active; inactive = no such curve, though single readings can be large or run the other way; note: nearly all actives have a fitted effect of over 30% in size
Target sequence (P63096 whole entry, looked up): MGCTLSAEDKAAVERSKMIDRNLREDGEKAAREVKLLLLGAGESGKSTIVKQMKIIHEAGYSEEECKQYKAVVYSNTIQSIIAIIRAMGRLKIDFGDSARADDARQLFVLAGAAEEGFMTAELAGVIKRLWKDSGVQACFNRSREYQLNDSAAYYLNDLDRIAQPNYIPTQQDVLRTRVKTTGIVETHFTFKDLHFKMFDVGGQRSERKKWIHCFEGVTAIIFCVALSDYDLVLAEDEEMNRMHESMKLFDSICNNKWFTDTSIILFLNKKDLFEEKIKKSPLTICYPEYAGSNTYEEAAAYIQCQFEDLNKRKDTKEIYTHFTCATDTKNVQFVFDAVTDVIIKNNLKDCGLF
An asterisk follows results filed as active; ? = inconclusive; nt = not tested or not shown; ! = not active in a repeat; [ ] = dose if it differs, or a comment. Sampled rows, rich in hits. Any-hit rate of the full collection: about 3.4%. Unless noted, calls come from the whole dose curve; as a rule, active = well fitted curve in the direction sought with a large enough effect; inconclusive = small, poorly fitted or top-dose-only effect, or another doubt; inactive = no such curve, though single readings can be large; an effect the other way counts as inactive or inconclusive. Unless noted, % is set by controls: 0 for no effect and ±100 for the full control effect; potency is the fitted concentration of half-maximal effect.

SMILES	KDM4E inh	Tau FP inhib	Tau fluor cs	Tau fibril ThT	GoLoco inh red
CC1=CC(=Nc2c(C)n(C)n(-c3ccccc3)c2=O)C=C(C)C1=O	-39%	?	?	11µM*	-6%
CN1CCc2c(sc(/N=C/c3ccco3)c2C(N)=O)C1	?	?	-11%	?	nt
COc1ccc(C2C=C(c3ccc(C)cc3)Nc3c(C(=O)Nc4ccccc4)cnn32)cc1 (stereo not drawn)	nt	?	-8%	-5%	nt
O=C(CSc1nc2ccccc2[nH]1)N=Nc1c(O)[nH]c2ccccc12	7%	-13%	?	14µM*	25%
COc1ccccc1C1CC(=O)Oc2cc3c(cc21)OCO3 (stereo not drawn)	nt	-5%[81.3 µM]	-21%[81.3 µM]	?	-1%[88.7 µM]
Cc1ccccc1C(=O)Nc1ccc2nc(Nc3cccc(C(F)(F)F)c3)cc(C)c2c1	nt	?	5.6µM*[quencher]	-23%	nt
Nc1nc(Nc2cccc(Cl)c2)nc(NCc2ccco2)c1[N+](=O)[O-]	-7%	28µM*	?	?	11%
Cc1ccc(S(=O)(=O)NC(C)(C)CSc2nnc(Nc3ccccc3)s2)cc1	-2%	4%	18µM*[quencher]	-17%	-5%
COc1ccc2oc(-c3ccc(C)c(NC(=O)c4ccc5c(c4)OCCO5)c3)nc2c1	nt	-11%	-14%	-9%	nt
Oc1ccc(Br)cc1-c1nc2cnccn2c1NC1CCCC1	?	?	13µM*[quencher]	?	1%
CSc1ncc(CN2CCc3c([nH]c4ccccc34)C2c2cccc(C)n2)cn1 (stereo not drawn)	0%	8%	-23%	?	10%
CCOC(=O)c1ccc(NC2=CC(=O)C(=O)c3ccccc32)cc1	?	-10%	?	13µM*	2%
CN(C)c1ccc(CNC(=O)CCCN2C(=O)CCn3nc(-c4cn(C)c5ccccc45)cc32)cc1	nt	10%	-9%	-5%	nt
Cc1coc2c(C)c3oc(=O)c(CCC(=O)N4CCCCC4)c(C)c3cc12	nt	-9%	-6%	?	nt
Cc1ccc(NC(=O)c2oc3ccccc3c2NC(=O)C23CC4CC(CC(C4)C2)C3)cc1	nt	?	-21%	1%	nt
O=C(Nc1ccccc1C(F)(F)F)N1CC=C(c2c[nH]c3ccccc23)CC1	nt	14%	18µM*[quencher]	?	nt
O=C(Nc1ccc(N2CCN(C(=O)c3ccc(Cl)cc3)CC2)cc1)c1ccc(Br)o1	0%	14%	?	?	1%
CC(=O)OCc1cnc(C)c2oc(=O)c(C(=O)Nc3cc(F)ccc3C)cc12	nt	1%	-17%	-13%	nt
CCCc1cc(=O)[nH]c2nnc(SCC(=O)Nc3ccc(OC)cc3)n12	nt	-4%	-11%	-13%	nt
Cc1cc2ccccn2c1C(=S)NC(=O)c1ccccc1	-29%	2%	-19%	16µM*	10%
CCOC(=O)c1c(C)[nH]c(C=Nc2ccc(OC)cc2)c1O	-15%	8%	-25%	?	3%
COc1ccc(CC(=O)Nc2ccc3nc(N4CCCCC4)cc(C)c3c2)cc1	nt	3%	13µM*[quencher]	?	nt
O=c1c(O)c(-c2ccc(O)c(O)c2)oc2cc(O)ccc12	14µM*!	9%	?	5µM*	-2%
CCOC(=O)c1sc(NC(=O)c2ccc(C)s2)cc1C	?	-7%	?	-7%	0%
Cc1ccccc1N1C(S)=C(C#N)C(=O)NC1c1cccs1 (stereo not drawn)	-17%	?	-21%	?	-26%
COc1ccc(C(=O)/C(C#N)=N/Nc2ccc([N+](=O)[O-])cc2)cc1	-24%	1%	?	4µM*	54%
CCOC(=O)/C(=C\c1cccc(O)c1)c1nc2sc(C)c(C)c2c(=O)[nH]1	-4%	?	-16%	20µM*	1%
O=C(Nc1ccc(Cl)cc1)/C(=C/c1ccc([N+](=O)[O-])cc1)c1nc2ccccc2s1	?	?	-25%	14µM*	6%
N#C/C(=C(/O)c1ccco1)c1nc2ccccc2s1	6%	11%	-17%	?	16%
COc1ccccc1N(O)C1CC(=O)N(c2ccc(Br)cc2)C1=O (stereo not drawn)	-28%	?	?	14µM*	3%
